# Source: PubChem BioAssay (NCATS)
# Inconclusive results are not listed. The source made the active and inactive calls. The call rests on the fitted dose curve; in most records, active means well fitted curve in either direction with a large enough effect (not every such curve was filed as active); inconclusive means small, poorly fitted or top-dose-only effect, or another doubt; inactive means flat fitted curve, though single readings scatter.
# Biological target: Mitogen-activated protein kinase 10 (Mus musculus) (UniProt Q61831)
# Test: JNK3 AlphaScreen Assay (AID 530);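 further: kinase came from lysate of stimulated human HepG2 cells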
# Conditions: JNK3 lysate, c-Jun phosphorylation; series mostly up to 57.1 µM
# From the text: NIH Chemical Genomics Center [NCGC]
# NIH Molecular Libraries Screening Centers Network [MLSCN]
# The c-jun N-terminal kinase (JNK) family are serine/threonine protein kinases that phosphorylate c-jun, a component of the transcription factor […] (AP-1). JNK kinases are members of the mitogen-activated protein kinase family including the extracellular regulated kinases and p38 kinases. Three JNK genes (JNK 1, 2, and 3) have been identified in humans so far. JNK1 and JNK2 have a broad distribution and JNK3 is primarily found in neuronal tissues and cardiac myocytes.
# JNK3 has been under consideration as a target for the treatment of neurodegenerative disorders. […] JNK pathway is also involved in pathological process in a mouse model of Parkinson's disease (Xia et al., 2001).
# Given these potential tissue distributions and links to neuroprotection, JNK3 inhibitors should provide useful investigational tools to study the role of this kinase in several diseases including, arthritis, stroke, myocardial infarction, ischemic injury and Parkinson's disease.
# A homogeneous AlphaScreen is developed to measure the activity of JNK3. AlphaScreen is a two bead-based proximity-dependent chemical energy transfer luminescent assay platform. The phosphorylation of a biotinylated c-jun substrate by JNK3 can be detected with an antibody raised against phosphorylated c-jun. This process brings streptavidin donor beads and Protein-A acceptor beads to within a proximity range of <200 nm, and subsequently lead a chemical luminescent reaction upon exciting donor beads with 680 nm laser excitation light. Inhibition of JNK3 activity by small molecules and subsequent decrease in the antibody binding to biotinylated c-jun could attenuate or abolish this chemical luminescent reaction.
# Yang DD, Kuan CY, Whitmarsh AJ, Rincon M, Zheng TS, Davis RJ, Rakic P and Flavell RA (1997) Absence of excitotoxicity-induced apoptosis in the hippocampus of mice lacking the Jnk3 gene. Nature 389:865-870. [PMID: 9349820]
# Herdegen T, Claret FX, Kallunki T, Martin-Villalba A, Winter C, Hunter T, and Karin M (1998) Lasting N-terminal phosphorylation of c-Jun and activation of c-Jun N-terminal kinases after neuronal injury. J.Neurosci. 18:5124-5135. [PMID: 9651196]
# Xia XG, Harding T, Weller M, Bieneman A, Uney JB and Schulz JB (2001) Gene transfer of the JNK interacting protein-1 protects dopaminergic neurons in the MPTP model of Parkinson's disease. Proc.Natl.Acad.Sci.U.S.A. 98:10433-10438.
# NCGC Assay Protocol Summary:
# GST-cJun (1-79) (Stratagene, La Jolla CA, #205145) was biotnylated by PerkinElmer (PerkinElmer-BioSignalInc. Montreal, Canada) and was detectable by the streptavidin Donor beads. Anti-(phospho)cJun (Ser73) antibody was from UpState (Charlottesvilles, VA, #06-659). JNK3-containing lysates were generated from HepG2 cells and pre-activated by interleukin1-beta and tumor necrosis factor alpha. All reagents were stored at -20 C before using. Phosphorylated biotinylated-GST-cJun was recognized by Anti-(phospho)cJun (Ser73) antibody and this process brings acceptor and donor beads together. Therefore JNK3 phosphorylation of cJun can be measured by Alpha reading by EnVision (PerkinElmer, Boston, MA).
# The composition of kinase buffer was (in mM) 20 tris- HCl (pH 7.6) 10 MgCl2, 1 DTT, and 0.1 Na3VO4 and 0.01% Tween-20. Beads were diluted in detection buffer containing (in mM) 20 tris-HCl (pH 7.7), 20 NaCl and 80 EDTA and 0.3% BSA. The assay was performed at room temperature. All compounds were screened as titrations from 0.6 nM to 46 uM final concentration. The assay was performed in 1536-well format (white solid bottom and untreated) as follows:
# Sequence,Parameter,Value,Description
# 1,Reagent,3 uL,Biotin-GST-cJun, Anti-(phospho)cJun and pre-activated JNK3-containing lysates
# 2,Compound,23 nL,Final concentration was 0.6nM to 46uM
# 3,Time,15 minutes,Room Temperature
# 4,Reagent,1 uL,ATP final concentration 10uM
# 6,Reagent,0.5 uL,2ng/well bead mixture
# […]
row,SMILES,outcome
1,O=C1C=CCCC1,inactive
2,CC(=O)Nc1ccc(C)cc1,inactive
3,CC(=O)c1cccc([N+](=O)[O-])c1,inactive
4,CC1CCCO1 (stereo not given),inactive
5,c1ccc(Nc2ccccc2)cc1,inactive
6,CCCCOCCOCCOCCCC,inactive
7,CCOCCOCC,inactive
8,O=C(O)c1ccccc1Cl,inactive
9,Cc1cc([N+](=O)[O-])ccc1N,inactive
10,O=[N+]([O-])c1ccc(Cl)cc1Cl,inactive
11,Cc1c(N)cccc1N,inactive
12,CCNc1ccccc1,inactive
13,Cc1ccccc1Br,inactive
14,Cc1c(C(=O)O)cccc1[N+](=O)[O-],inactive
15,C=C(C)C(=O)OC,inactive
16,[O-]/[N+](=N\O)c1ccccc1,inactive
17,Cc1cccc2cccnc12,inactive
18,CCCC(Cl)CCCC(Cl)CCC(Cl)CCC(Cl)CCC(Cl)CCCC(Cl)CCC (stereo not given),inactive
19,CCCCCCCCCCCCOCC1CO1 (stereo not given),inactive
20,O=C(O)c1ccccc1[N+](=O)[O-],inactive

row,SMILES,outcome
1,C=CCCC,inactive
2,O=C(O)/C=C/C(=O)O,inactive
3,O=C(Cl)c1ccccc1[N+](=O)[O-],inactive
4,CC1(N)CCC(C(C)(C)N)CC1 (stereo not given),inactive
5,Cc1c(N)cccc1[N+](=O)[O-],inactive
6,Nc1cc(Cl)c([N+](=O)[O-])cc1O,inactive
7,Cc1cccc([N+](=O)[O-])c1C(=O)O,inactive
8,C=CC(=O)OCCCC,inactive
9,Oc1cccc(Nc2ccccc2)c1,inactive
10,CCNS(=O)(=O)c1ccc(C)cc1,inactive
11,CN(C)c1cccc(O)c1,inactive
12,O=Cc1ccc(C(=O)O)cc1,inactive
13,NC(=O)CCCCC(N)=O,inactive
14,CC(=O)c1nccs1,inactive
15,CCCCCCCCC/C=C/CC1CC(=O)OC1=O (stereo not given),inactive
16,Cc1cccc(C)c1,inactive
17,CCCCC(CC)CO (stereo not given),inactive
18,CCCCC(=O)N(C)C,inactive
19,Nc1ccccc1S(=O)(=O)O,inactive
20,O=C(O)CNC(=O)c1ccc([N+](=O)[O-])cc1,inactive
